Laboratory results reported in PubChem BioAssay AID652106 (National Center for Advancing Translational Sciences (NCATS), 2013).
About 500 (0.14%) of roughly 370,000 compounds were called active. A call without a number means that no potency is given here. Another 2% or so got no clear call; they are omitted. The call rests on the fitted dose curve; in most records, active means well fitted activation curve with a large enough effect; inconclusive means small, poorly fitted or top-dose-only effect; inactive means no such curve, though single readings can be large or run the other way. The full list was thinned out, with actives kept by preference.

Experiment: qHTS of alpha-syn Inhibitors; further: nearly all actives have a fitted effect of over 65% in size
Settings: Yeast expressing alpha-synuclein, BacTiter-Glo, 24 h; Potency: growth rescue; series mostly up to 46.1 µM
Excerpt: The goal of this project is to identify new chemical probes capable of reversing the toxicity associated with the Parkinson disease-related protein, alpha-synuclein. Compounds will be selected on their ability to restore growth in yeast cells expressing toxic levels of alpha-synuclein. These compounds will provide a complementary approach to deciphering the tangled mechanisms of toxicity and protection that we have uncovered through genome-wide genetic screens and are beginning to uncover in a large-scale proteomics analysis with mass spectroscopy. To this end, a miniaturized assay was developed to be screened against the Molecular Libraries Small Molecule Repository (MLSMR) to discover alpha-synuclein inhibitors. Please note that in the set-up this yeast-based assay compounds that inhibit as alpha-syn, have a read-out as activators. NIH Chemical Genomics Center [NCGC] NIH Molecular Libraries Probe Centers Network [MLPCN] MLPCN Grant: NS060957 Assay Submitter (PI): Susan Lindquist, Whitehead Institute/MIT
Dispense 2.5 microL yeast galactose medium per 1536-well plate, pin compound, dispense 2.5 microL alpha-synuclein expressing yeast in galactose medium at OD600=0.02 (pregrown in raffinose medium to mid-log phase) per well, incubate for 24 hr at 30 deg C, and cell growth will be measured using 5 microL of Bactiter/Glo reagent to entire plate and read using Luminescence Protocol in ViewLux.
Potency means the concentration at half of the fitted maximal effect.

| Structure (SMILES) | Potency |
| --- | --- |
| CCOC(=O)c1c(NC(=O)c2ccc(S(=O)(=O)N3CCCC(C)C3)cc2)sc2c1CCN(C(C)C)C2 (stereo unspecified) | inactive |
| CN1CC[C@H](c2c(O)cc(O)c3c(=O)cc(-c4ccccc4Cl)oc23)[C@H](O)C1 | inactive |
| CCN(CC)c1nc(C#N)nc(OC)n1 | inactive |
| CC(=O)NC(=S)NNC(=O)c1ccc(Br)cc1 | 12.6 µM (active) |
| O=C1O/C(=C\c2ccc(O)cc2)C(O)=C1c1ccc(O)cc1 | inactive |
| CCN1CCN(c2ccc(/C=C/c3ccnc4ccccc34)cc2)CC1 | inactive |
| CCCCNC(=O)Cn1c(SCc2cccc(Cl)c2)nc2ccncc21 | inactive |
| O=C(O)C1=C/C(=C/C=[N+]2c3cc(O)c(O[C@H]4OC(CO)[C@@H](O)[C@@H](O)[C@@H]4O)cc3C[C@@H]2C(=O)[O-])C[C@H](C(=O)O)N1 (stereo partly specified) | inactive |
| Cc1cc(C)c2oc(-c3cccc(NC(=O)c4cccc(F)c4)c3C)nc2c1 | inactive |
| CNCCCOc1cc2nc(N3CCCN(C)CC3)nc(NC3CCN(C)CC3)c2cc1OC | inactive |
| COc1cc(C(CC(=O)NCCC(C)C)N2Cc3ccccc3C2=O)cc(OC)c1OC (stereo unspecified) | inactive |
| O=C(Nc1ccccc1)c1ccccc1OCc1ccccc1 | inactive |
| COc1ccc(C(C)(NC(C)=O)c2nc(-c3ccc(S(C)(=O)=O)cc3)cs2)cc1 (stereo unspecified) | inactive |
| O=C(COC(=O)c1ccccc1OCCOc1ccccc1)Nc1cccc(Br)c1 | inactive |
| C[C@@H]1C(c2ccc(F)cc2)=NN(c2ccc(Br)cc2)[C@H]1C(=O)N1CCOC1=O | 22.4 µM (active) |
| CCN(CC)c1ccc(S(=O)(=O)N2CCCCC2)cc1NC(=O)C1=COCCO1 | inactive |
| CC(=O)/C(C)=N/O | inactive |
| CC1=C(C(=O)Nc2ccccc2Cl)C(c2cccs2)n2ncnc2N1 (stereo unspecified) | inactive |
| O=C(CN1C(=O)COc2ccc(S(=O)(=O)N3CCOCC3)cc21)N1CCN(c2cccc(Cl)c2)CC1 | inactive |
| CCOc1cc(C(=O)Nc2nnc3n2CCS3)cc(OCC)c1OCC | inactive |
| COc1ccc(OC)c(NC(=O)C2CCCN(S(=O)(=O)c3ccc4c(c3)CCCC(=O)N4)C2)c1 (stereo unspecified) | inactive |
| OCc1cnc(SCc2ccc(F)cc2)n1Cc1ccc(F)cc1 | inactive |
| c1ccc(Cn2nnc3c(N4CCCCC4)ncnc32)cc1 | inactive |
| CC1COc2ccccc2N1C(=O)c1ccc(F)cc1 (stereo unspecified) | inactive |
| CCc1ccccc1NC(=O)/C(=C/c1ccccc1)c1ccccc1 | inactive |
| Oc1ccc(Br)cc1C1C=C(c2ccc3c(c2)OCO3)NC(c2ccc(Cl)cc2)N1 (stereo unspecified) | inactive |
